The text below walks through data of PubChem BioAssay (NCI).

What all share (test): NCI-60 one-dose screen, 48 h (100 = growth as untreated, 0 = no growth, -100 = all killed)
Conditions in all cases: 10 µM unless noted

In assay [1] the test system is BT-549 breast.
Assay [2] has as its system MDA-MB-435 melanoma.
Assay [3] concerns SW-620 colon.
Assay [4] deals with MCF7 breast.
For assay [5], the system named is HCT-116 colon.
In assay [6] the test system is HCC-2998 colon.
The subject of assay [7] is KM12 colon.

The panel holds about 83,000 compounds, 20% with a hit somewhere; the sample as a whole holds those more often.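 Cell lines were cultured in 96-well plates, exposed to a single compound concentration, and assessed for percent growth 48 hours later.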 Values without a mark were called inactive. Active and inactive are the calls of the source. How the source made its calls: active means growth percent below 10; inactive means the rest.

Turning to `Cc1cc(=O)c2cc3nc(-c4cccnc4)oc3c(Br)c2o1`, the growth in assay [1] was 103%; in assay [2] it was 107%; in assay [3] it was 99.5%; in assay [4], 94.9%; in assay [5] it was 99.9%; in assay [6], 106%. The growth in assay [7] was 109%.

In the case of `CCn1c(Sc2nnc(NC(=O)CSC(=S)N3CCCCC3)s2)nc2c1c(=O)n(C)c(=O)n2C`, the growth in assay [1] is 79.7%; in assay [2] it was 6.74% (active); in assay [3], 61.8%; in assay [4] it was 91.9%; in assay [5] it was 87.7%; in assay [6] it was 81.9%. Also, the growth in assay [7] was 64.2%.

`NC(=S)N/N=C/C(=O)O`: the growth in assay [1] is 95%; in assay [2], 92.5%; in assay [3], 65.7%; in assay [4], 11.7%; in assay [5], 6.98% (active); in assay [6] it was 104%. Besides, in assay [7], the growth was 99.4%.

On to `COc1cc(C2CC(=O)Nc3n[nH]c(-c4ccccc4)c32)cc(OC)c1OC` (stereo not given), for which the growth in assay [1] was 52.4%; in assay [2] it was -2.19% (active); in assay [3], 44.5%; in assay [4] it was 47.1%; in assay [5] it was 45.1%; in assay [6], 68%. In addition, the growth in assay [7] was 51.5%.

For the compound `C=CC(=O)Nc1cccc(C)c1Nc1cc(-c2cccnc2Cc2c(C)c(OC)cc(OC)c2C)ncn1`, the growth in assay [1] was 5.86% (active); in assay [2], 19.9%; in assay [3], 24.8%; in assay [4] it was 8.59% (active); in assay [5], 15.8%; in assay [6], 71.1%. The growth in assay [7] is 17.6%.

As for `C=C(C)[C@@H]1CC[C@]2(CN)CC[C@]3(C)[C@H](CC[C@@H]4[C@@]5(C)CCC(N)[C@@](C)(CO)[C@@H]5CC[C@]43C)[C@@H]12` (stereo not given in full), the growth in assay [1] is 80.4%; in assay [2], -86.7% (active); in assay [3], -76.5% (active); in assay [4], -72.2% (active); in assay [5], -85.5% (active); in assay [6], -53.6% (active). Moreover, in assay [7], the growth was -72.1% (active).

`CS(=O)(=O)c1ccc(-c2[nH]c3ccc(F)cc3c2/C=N/O)cc1`: the growth in assay [1] is 91%; in assay [2] it was 99.6%; in assay [3], 110%; in assay [4], 82.9%; in assay [5], 87.9%; in assay [6], 110%. In addition, the growth in assay [7] was 101%.

As for `COC(=O)c1ccc2oc(NC(=O)c3ccc(N4CCOCC4)c([N+](=O)[O-])c3)nc2c1`, the growth is 95.7% in assay [1]; 107% in assay [2]; 100% in assay [3]; 94.1% in assay [4]; 93% in assay [5]; 105% in assay [6]. Also, the growth in assay [7] is 102%.

In the case of `OC(CBr)c1ccnc2ccccc12` (stereo not given), the growth in assay [1] was 92%; in assay [2] it was 100%; in assay [3], 104%; in assay [4], 96.3%; in assay [5], 90.7%; in assay [6], 103%. The growth in assay [7] is 99.3%.

As to `COc1ccc(-n2sc(=O)n(Cc3ccc(COC(=O)C(C)c4ccc(CC(C)C)cc4)cc3)c2=O)cc1` (stereo not given), the growth is 52.8% in assay [1]; 22% in assay [2]; -12.5% (active) in assay [3]; 17.8% in assay [4]; -31.9% (active) in assay [5]; 83.9% in assay [6]. In assay [7], the growth was 85.8%.

In the case of `C=C(CNCCc1ccc(O)cc1)[C@@H]1CC[C@]2(COC3CCCCO3)CC[C@]3(C)[C@H](CC[C@@H]4[C@@]5(C)CCC(N)C(C)(C)[C@@H]5CC[C@]43C)[C@@H]12` (stereo not given in full), the growth in assay [1] is -70% (active); in assay [2], -95% (active); in assay [3], -77.4% (active); in assay [4], -79.8% (active); in assay [5] it was -91.3% (active); in assay [6], -84.7% (active). Also, the growth in assay [7] was -85.7% (active).

For `CN(C)CN1CCN(c2ccc3nc(-c4ccc5nc(-c6ccc(C(F)(F)F)cc6)[nH]c5c4)[nH]c3c2)CC1`, the growth in assay [1] was 86.2%; in assay [2], 40.9%; in assay [3], 27%; in assay [4] it was 9.58% (active); in assay [5], 23.8%; in assay [6], 84.7%. Also, in assay [7], the growth was 26.5%.

For the compound `CN(C)c1ccc(/C=C/c2c(F)cccc2F)cc1`, the growth in assay [1] is 94.7%; in assay [2] it was 101%; in assay [3], 104%; in assay [4], 49.7%; in assay [5], 91.8%; in assay [6], 95.1%. For the same compound, the growth in assay [7] is 91.7%.

In the case of `CC(C)n1nc(C#Cc2cccc3cc(-c4cccc(C(F)(F)F)c4)ncc23)c2c(N)ncnc21`, the growth in assay [1] is 97.7%; in assay [2], 67.3%; in assay [3] it was 71.8%; in assay [4], 75.7%; in assay [5], 31.4%; in assay [6], 98.1%. Moreover, the growth in assay [7] is 60.9%.

Turning to `C[C@H]1[C@H]2C3=CC[C@@H]4[C@@]5(C)C/C(=C/c6ccncc6)C(=O)C(C)(C)[C@@H]5CC[C@@]4(C)[C@]3(C)CC[C@@]2(C(=O)N2CCN(C)CC2)CC[C@@H]1C`, the growth in assay [1] is 89.3%; in assay [2] it was 81.9%; in assay [3], 83.1%; in assay [4] it was 58.5%; in assay [5], 55.4%; in assay [6] it was 82.9%. The growth in assay [7] is 67.5%.

Consider `Cc1cn(C2CCCCC2)c(=O)[nH]c1=O`, for which the growth is 102% in assay [1]; 108% in assay [2]; 109% in assay [3]; 108% in assay [4]; 107% in assay [5]; 112% in assay [6]. Moreover, the growth in assay [7] was 117%.

Regarding `C=C(CNCCc1ccc(O)cc1)[C@@H]1CC[C@]2(COC3CCCCO3)CC[C@]3(C)[C@H](CC[C@@H]4[C@@]5(C)CCC(NCCO)C(C)(C)[C@@H]5CC[C@]43C)[C@@H]12` (stereo not given in full), the growth is 41.2% in assay [1]; -89.8% (active) in assay [2]; -76.2% (active) in assay [3]; -84.3% (active) in assay [4]; -89.5% (active) in assay [6]; -84.9% (active) in assay [7].

As to `Oc1[nH]c2ccccc2c1/C=c1/cc2c(c(-c3ccc(F)cc3)n1)=Nc1ccccc1-2`, the growth in assay [1] is -31.3% (active); in assay [2], -30.4% (active); in assay [3], -10.6% (active); in assay [4], -62.4% (active); in assay [5] it was -61.3% (active); in assay [6] it was -63.7% (active). In assay [7], the growth was 14.6%.

Consider `COc1ccc(CN2C(=O)/C(=C\c3cc(OC)c(OC)c(OC)c3)c3ccccc32)cc1`, for which the growth in assay [1] was 24.5%; in assay [2], -10.9% (active); in assay [3], -40.3% (active); in assay [4], 7.23% (active); in assay [5], -93.8% (active); in assay [6], 16.9%. In assay [7], the growth is -23.7% (active).

Take `C=C1c2c(C)nn(-c3ccc(NC(C)=O)cc3)c2N(C)C23CC1C1(C)c4c(C)nn(-c5ccc(NC(C)=O)cc5)c4N(C)C(C)(CC12)C3` (stereo not given): the growth in assay [1] is 44%; in assay [2], 30.6%; in assay [3], 27.9%; in assay [4] it was 9.67% (active); in assay [5] it was 13.4%; in assay [6], 44.7%. The growth in assay [7] was 23.6%.

As for `COc1cc(NC(=O)c2cccc(-c3cc(=O)c4c(OC)c(OC)c(OC)cc4o3)c2)cc(OC)c1OC`, the growth is 27% in assay [1]; 6.36% (active) in assay [2]; 67% in assay [3]; 34.3% in assay [4]; 48.6% in assay [5]; 45.8% in assay [7].

In the case of `C=C1C(=O)O[C@H]2[C@H]1CC/C(COC(=O)/C=C/C(=O)NCc1ccc(Cn3c(=O)sn(-c4ccccc4)c3=O)cc1)=C\CC[C@@]1(C)O[C@@H]21`, the growth in assay [1] was -3.27% (active); in assay [2], -26.6% (active); in assay [3] it was -64.5% (active); in assay [4] it was 5.01% (active); in assay [5] it was -79.1% (active); in assay [6], 54.4%. Besides, the growth in assay [7] is 49.1%.

For `CC(C)n1nc(C#Cc2cccc(O)c2)c2c(N)ncnc21`, the growth in assay [1] is -65.4% (active); in assay [2], -25.8% (active); in assay [3], 0.77% (active); in assay [4], 0.624% (active); in assay [5], -63.8% (active); in assay [7], -7.5% (active).

Consider `O=C1CSC(c2ccccc2)N1c1ccccc1` (stereo not given), for which the growth in assay [1] is 103%; in assay [2] it was 108%; in assay [3] it was 94.5%; in assay [4] it was 96.6%; in assay [5] it was 99.9%; in assay [6], 115%. Besides, in assay [7], the growth was 98.4%.
